G9a block: qHTS Assay for Inhibitors of Histone Lysine Methyltransferase G9a | Histone-lysine N-methyltransferase EHMT2 (Homo sapiens), Q96KQ7 | G9a H3K9 monomethylation, AlphaScreen, 2 h | Potency, µM (doses to about 102 µM), for inactives: at the top dose activity, negative = inhibition, actives largely listed as inhibitors | 350,000 compounds, 8.8% hits; also: potency is read from the fitted curve at half-maximal effect; % is scaled to controls: 0 for no effect and ±100 for the full control effect; nearly all actives have a fitted effect of over 75% in size
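G9a (20 nM) was preincubated 15 min with compound, then reacted 2 h at room temperature with 500 nM biotin-H3K9 peptide and 20 µM SAM. Monomethyl-H3K9 detected by AlphaScreen using anti-H3K9me1 antibody.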
PLK1 PBD block: qHTS for Inhibitors of PLK1-PDB (polo-like kinase 1 - polo-box domain): Primary Screen; 360,000 compounds, 2.8% hits; Plk1 PBD binding of FITC phosphopeptide, fluorescence polarization; Serine/threonine-protein kinase PLK1 (Homo sapiens), P53350; Potency, µM, inactives show max response, negative = inhibition, actives largely listed as inhibitors; AID 720504, 2013; also: potency is read from the fitted curve at half-maximal effect; series mostly up to about 57 µM; % is scaled to controls: 0 for no effect and ±100 for the full control effect; nearly all actives have a fitted effect of over 65% in size
HP1b binding inh: HTS for Inhibitors of HP1-beta Chromodomain Interactions with Methylated Histone Tails; AlphaScreen HP1-beta / biotin-H3K9me3 peptide binding; Chromobox protein homolog 1 (Homo sapiens), P83916; 390,000 compounds, 0.56% hits; AID 540317, 2011; Potency, µM (top dose mostly 114 µM), without a hit: at the top dose activity change, negative = inhibition, usual class: inhibitors; also: potency is read from the fitted curve at half-maximal effect; nearly all actives have a fitted effect of over 70% in size
Target sequence (P83916 whole entry, looked up): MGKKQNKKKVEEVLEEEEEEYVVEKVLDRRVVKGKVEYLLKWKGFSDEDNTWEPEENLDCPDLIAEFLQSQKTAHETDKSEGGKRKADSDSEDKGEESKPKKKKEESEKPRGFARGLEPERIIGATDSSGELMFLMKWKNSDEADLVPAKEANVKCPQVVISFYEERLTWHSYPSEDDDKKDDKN
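AlphaScreen: HP1-beta (50 nM) preformed 30 min with biotin-H3(1-18)K9me3 peptide (50 nM) in PBS pH 7.4, 0.01% Tween-20. Compound added for 30 min at RT, then streptavidin donor/nickel chelate acceptor beads (10 ug/mL) for 30 min.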
PI5P4Ka inh: qHTS for Inhibitors of phosphatidylinositol 5-phosphate 4-kinase (PI5P4K); PI5P4Kalpha enzyme, ADP-Glo luminescence, 60 min; hits give low values; max response, %; 330,000 compounds, 1.2% hits; AID 652105, 2013; active = max response of -50% or lower; inconclusive = between -30% and -50%; inactive = -30% or higher; also: value at the top dose of about 77 µM; % is scaled to controls: 0 for no effect and ±100 for the full control effect
Target sequence (P48426 whole entry, looked up): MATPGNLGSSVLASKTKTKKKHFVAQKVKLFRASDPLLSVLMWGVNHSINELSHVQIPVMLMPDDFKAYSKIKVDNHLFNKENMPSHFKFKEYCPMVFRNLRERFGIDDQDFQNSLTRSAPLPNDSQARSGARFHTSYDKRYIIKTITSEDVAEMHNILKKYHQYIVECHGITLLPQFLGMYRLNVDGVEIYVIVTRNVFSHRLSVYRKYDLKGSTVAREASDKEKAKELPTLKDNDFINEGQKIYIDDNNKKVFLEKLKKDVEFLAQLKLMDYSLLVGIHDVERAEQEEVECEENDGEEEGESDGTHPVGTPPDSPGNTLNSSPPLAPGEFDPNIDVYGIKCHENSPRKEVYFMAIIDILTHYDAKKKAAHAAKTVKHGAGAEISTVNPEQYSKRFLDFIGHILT
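Reactions run in 0.038 M HEPES pH 7.4, 0.28 mM EGTA, 0.1% CHAPS and 5% DMSO, with PI5P4Kalpha, substrate, compound and 5 microM ATP final, one hour at room temperature. Readout is ADP-Glo luminescence.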
BAZ2B inh: qHTS Assay for Inhibitors of BAZ2B | Bromodomain adjacent to zinc finger domain protein 2B (Homo sapiens), Q9UIF8 | AID 504333, 2011 | AlphaScreen BAZ2B-H3K14Ac peptide displacement | Potency, µM (titrated, usually from 114 µM), for inactives: at the highest dose activity change, negative = inhibition, most hits filed as inhibitors | 360,000 compounds, 4.4% hits; also: potency is read from the fitted curve at half-maximal effect; % is scaled to controls: 0 for no effect and ±100 for the full control effect; nearly all actives have a fitted effect of over 60% in size
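AlphaScreen displacement of biotin-H3(5-23)K14Ac peptide (50 nM final) from BAZ2B (50 nM final) in PBS pH 7.4, 0.01% Tween-20; complex preformed 30 min RT, then compounds (top 110 uM) 30 min RT, beads 20 min dark.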
JMJD2A Tudor: qHTS Assay for Inhibitors of JMJD2A-Tudor Domain; Lysine-specific demethylase 4A (Homo sapiens), O75164; AlphaScreen JMJD2A-Tudor / H3K4me3 peptide binding; Potency, µM (series often up to 114 µM), for the others: at the top dose activity change, negative = inhibition, most hits filed as inhibitors; 390,000 compounds, 4.4% hits; also: potency is read from the fitted curve at half-maximal effect; % is scaled to controls: 0 for no effect and ±100 for the full control effect; nearly all actives have a fitted effect of over 50% in size
ADP-Glo counter: qHTS for Inhibitors of PI5P4K: ADP-Glo counter assay; shares compounds with PI5P4Ka inh; ADP-Glo detection counter-screen, luciferase luminescence, no enzyme; Potency, µM (doses to about 76.9 µM), for inactives: top-dose activity change, negative = inhibition, hits mostly inhibitors; 1,100 tested, under 10 active
TbPYK inh: qHTS of Trypanosoma Brucei Inhibitors: Confirmatory Assay for Cherry-picked Compounds. shares compounds with PLK1 PBD block. recombinant TbPYK, Kinase-Glo ATP luminescence. Potency, µM (titrated, usually from 76.9 µM), for inactives: top-dose activity change, negative = inhibition, hits mostly inhibitors. 890 compounds, 67% hits. AID 720569, 2013; also: potency is read from the fitted curve at half-maximal effect; % is scaled to controls: 0 for no effect and ±100 for the full control effect; nearly all actives have a fitted effect of over 70% in size
TbPYK orthogonal: qHTS of Trypanosoma Brucei Inhibitors: Orthogonal Assay for Cherry-picked Compounds | Potency, µM (top dose mostly 76.9 µM), inactives show at the top dose activity change, negative = inhibition, actives largely listed as inhibitors | recombinant TbPYK, ADP-Glo luminescence, 60 min | shares compounds with PLK1 PBD block | 890 compounds, 62% hits; also: potency is read from the fitted curve at half-maximal effect; % is scaled to controls: 0 for no effect and ±100 for the full control effect; nearly all actives have a fitted effect of over 75% in size
* hit, by the source's call; ? = inconclusive; / = no result given; [ ] = dose if it differs, or a comment. Most compounds without a hit are left out; they make up all but 12% or so of the library. Unless noted, calls follow the shape of the dose curve; as a rule, active = well fitted curve in the direction sought with a large enough effect; inconclusive = small, poorly fitted or top-dose-only effect, or another doubt; inactive = no such curve, though single readings can be large; an effect the other way counts as inactive or inconclusive.

SMILES | G9a block | PLK1 PBD block | HP1b binding inh | PI5P4Ka inh | BAZ2B inh | JMJD2A Tudor | ADP-Glo counter | TbPYK inh | TbPYK orthogonal
COc1cc(C#N)ccc1OC(=O)Cc1cc(OC)c(OC)c(OC)c1 | ? | 4.6% | 7.0% | -5.0 | 0.9% | 4.9% | / | / | /
COc1ccc(N2CSC3=C(C#N)C(c4ccc(OC)c(OC)c4)CC(=O)N3C2)c(OC)c1 (configuration not stated) | 2.51µM* | 7.52µM* | ? | -53.3* | ? | 20µM* | -17.9% | 0.794µM* | 5.01µM*
CC1(C(=O)NS(=O)(=O)c2cccc(C#N)c2)CCN1C(=O)CCC1CCCC1 (configuration not stated) | / | 3.9% | / | -8.0 | / | / | / | / | /
Cc1ccc(N2CSC3=C(C#N)C(c4cccs4)CC(=O)N3C2)cc1 (configuration not stated) | 1.41µM* | 15µM* | ? | -59.9* | ? | 31.6µM* | -2.7% | 2.51µM* | 1.58µM*
CCOc1ccccc1N1CSC2=C(C#N)C(c3c(OC)ccc4ccccc34)CC(=O)N2C1 (configuration not stated) | 0.562µM* | 18.9µM* | ? | -84.8* | 50.1µM* | 35.5µM* | -5.2% | 1.41µM* | 1.78µM*
Cc1cc(C)c(OCCCCCNCCO)c(C)c1 | 5.2% | -7.7% | 22.3% | / | 11.1% | -22.6% | / | / | /
COc1cc(OC)c(C2CC(=O)N3CN(c4ccc(C)cc4)CSC3=C2C#N)cc1OC (configuration not stated) | -20.8%[2.33 µM] | 21.2µM* | ? | -76.5* | ? | 4.47µM* | -4.9% | 1.41µM* | 1.26µM*
CC(C)(C)OC(=O)Cc1nnc(C(C(=O)OCc2ccccc2)c2ccccc2)s1 (configuration not stated) | / | / | / | / | / | -8.2% | / | / | /
COc1cc2c(cc1OC)C(c1ccc([N+](=O)[O-])cc1)NCC2 (configuration not stated) | / | 11.9% | -3.3% | 1.8 | 1.8% | -21.3% | / | -5.6% | -8.7%
CCc1ccc(N2CSC3=C(C#N)C(c4cccs4)CC(=O)N3C2)cc1 (configuration not stated) | ? | 18.9µM* | -33.5% | -68.2* | ? | 31.6µM* | -7.9% | 4.47µM* | 2µM*
COc1ccccc1CCn1c(=O)c(-c2cccs2)nc2cncnc21 | -0.2%[0.501 µM] | / | / | / | / | / | / | / | /
COc1ccccc1Cc1c(-c2ccco2)nc2c(C)cc(Br)cn12 | / | 11.9µM* | / | -78.3* | / | / | -4.0% | -14.5% | -26.1%
COc1ccc(Cc2c(-c3ccco3)nc3ccc(Br)cn23)c(C)c1 | / | 23.8µM* | / | -59.7* | / | / | -6.0% | ? | ?

Screens as filed in PubChem BioAssay.
